Test results: the supplement of paper PMC6555819

Legend:
Assay in all cases: PBM binding z-score (relative to random genomic background probes); higher = stronger binding; sequences stand for … in GC…GCGATTGACAGCGTAGAATGAAGG
[1] = tested on: FXR:RXRa (NR concentration 270 nM, RXRa partner concentration 90 nM)
In short: (§1)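 Probes were double-stranded and carried 34-nt variable regions with direct-repeat seeds, single-nucleotide variants, half-site ablations and random human genomic background sequences, printed on custom Agilent 4×180K protein-binding microarrays. Arrays were incubated 1 h with ligand-free nuclear receptor dimers in PBS pH 7.4, 2% milk, 0.02% Triton X-100, 1 mM DTT, 0.2 mg/mL BSA and 0.4 mg/ml salmon testes DNA. Antibodies against each partner (one per run) detected binding, and scanned fluorescence was regression-normalized. Binding z-scores use the random background probes as reference.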

[2] = tested on: LXRa:RXRa (NR concentration 270 nM, RXRa partner concentration 90 nM)
In short: as §1

[3] = tested on: LXRa homodimer (NR concentration 270 nM)
In short: as §1

[4] = tested on: LXRb:RXRa (NR concentration 270 nM, RXRa partner concentration 90 nM)
In short: as §1

[5] = tested on: LXRb homodimer (NR concentration 270 nM)
In short: as §1

[6] = tested on: PPARa:RXRa (NR concentration 270 nM, RXRa partner concentration 90 nM)
In short: as §1

[7] = tested on: PPARg:RXRa (NR concentration 180 nM, RXRa partner concentration 90 nM)
In short: as §1

[8] = tested on: PPARg:RXRa 270nM:90nM, anti-RXR (NR concentration 270 nM, RXRa partner concentration 90 nM)
In short: as §1

[9] = tested on: PPARg:RXRa 30nM:10nM, anti-RXR (NR concentration 30 nM, RXRa partner concentration 10 nM)
In short: as §1

[10] = tested on: PPARg:RXRa 90nM:30nM, anti-RXR (NR concentration 90 nM, RXRa partner concentration 30 nM)
In short: as §1

[11] = tested on: PPARg:RXRa DBDmut IVT, anti-RXR (DBD mutation: RXRa K156A/R161A, NR concentration 270 nM, RXRa partner concentration 90 nM)
In short: as §1

[12] = tested on: PPARg:RXRa IVT, anti-PPARg (NR concentration 270 nM, RXRa partner concentration 90 nM)
In short: as §1

[13] = tested on: PPARg DBDmut:RXRa IVT, anti-PPARg (DBD mutation: PPARg1 K132A/R137A, NR concentration 270 nM, RXRa partner concentration 90 nM)
In short: as §1

[14] = tested on: PPARg DBDmut IVT, anti-PPARg (DBD mutation: PPARg1 K132A/R137A, NR concentration 270 nM)
In short: as §1

[15] = tested on: PPARg homodimer (NR concentration 180 nM)
In short: as §1

[16] = tested on: PXR:RXRa (NR concentration 270 nM, RXRa partner concentration 90 nM)
In short: as §1

[17] = tested on: PXR homodimer (NR concentration 270 nM)
In short: as §1

[18] = tested on: RARa:RXR (NR concentration 270 nM, RXRa partner concentration 90 nM)
In short: as §1

[19] = tested on: RARa homodimer (NR concentration 270 nM)
In short: as §1

[20] = tested on: RARb:RXRa (NR concentration 270 nM, RXRa partner concentration 90 nM)
In short: as §1

Sequence	PBM binding z-score [1]	PBM binding z-score [2]	PBM binding z-score [3]	PBM binding z-score [4]	PBM binding z-score [5]	PBM binding z-score [6]	PBM binding z-score [7]	PBM binding z-score [8]	PBM binding z-score [9]	PBM binding z-score [10]	PBM binding z-score [11]	PBM binding z-score [12]	PBM binding z-score [13]	PBM binding z-score [14]	PBM binding z-score [15]	PBM binding z-score [16]	PBM binding z-score [17]	PBM binding z-score [18]	PBM binding z-score [19]	PBM binding z-score [20]
TCTAGTTGGTCAAAGGTCACACCCTCGAAATGCG	5.49	5.27	4.32	5.41	1.92	6.69	11.6	10.1	10.3	12.2	3.68	6.43	1.66	0.719	6.91	6.04	2.22	7.62	4.33	5.02
TCGTGTAGATCAAAGGTTAAGAAAGCCGAAGCCT	1.91	1.98	0.381	1.83	0.049	3.91	5.73	6.47	5.88	6.62	0.876	2.22	-0.315	-0.277	1.21	1.9	-0.215	2.68	0.495	1.86
CGAACTAGGTCAGAACAGGACAGTGGAGGATGAT	1.69	0.958	-0.201	0.242	-0.2	2.93	5.08	4.33	1.86	3.73	7.32	7.18	1.32	0.317	0.748	0.65	-0.155	0.722	0.321	2.99
CCGACTGGGGCAGAAAGGTTACCATACCATCCGG	0.35	0.432	-0.092	0.947	-1.04	2.03	1.69	2.6	0.687	2.03	1.62	2.01	-0.897	-0.652	1.04	0.796	-0.416	1.49	-0.549	1.74
TCTTGAAGATCAGCAGGTTAAGAAAGCTGGCCAA	0.211	0.582	-0.541	0.285	-0.955	0.856	-0.581	1.44	2.86	2.07	1.75	-0.514	-1.09	-0.481	-0.436	0.0848	-0.299	0.104	-0.00981	0.0583
TCTCGGAGGACACTAAGGTCAGAGCTTTCCAGAG	1.87	1.63	0.625	1.5	-0.615	2.32	0.459	1.84	2.1	1.81	1.61	1.22	-0.543	-1.32	1.72	3.24	6.61	2.71	-0.0898	3.32
CCTACTGGGCCACGAAAGGTCATTTATTCAGTGA	3.85	5.32	6.04	4.6	1.31	4.47	4.58	4.66	1.87	4.02	5.5	5.64	-0.2	-0.0827	2.68	5.07	2.29	4.64	1.05	3.78
CCGGCTAGGTCATGGTCAGCTAATCTACAGTATG	3.61	2.64	0.191	1.89	0.207	3.42	1.86	2.4	0.212	1.38	3.44	2.65	-0.0629	-0.269	2.5	1.4	-0.16	2.53	0.954	3.91
ATCTCTAGGTAACCAAGTTCAGAGAATGCCGAAC	0.204	0.722	0.915	0.628	0.739	1.2	0.721	0.986	-0.0566	0.52	3.4	2.88	1.18	0.83	0.879	2.15	1.71	0.548	0.605	1.22
CCGAGTAGGTTATGGGGCATGCAGGCAACGGTGA	0.144	0.219	-0.12	0.502	-0.337	1.93	3.81	4.62	2.08	4.14	2.71	3.37	-0.039	-0.361	0.867	-0.014	-0.179	0.374	0.0539	1.03
CTCGAAAGGTCGTGCTGAGGTGAGTATACCAAAC	4.89	3.82	0.000478	3.31	-0.153	4.82	2.58	3.85	1.23	2.67	0.827	1.96	0.22	0.0024	1.84	3.61	0.222	4.16	-0.373	3.93
AATCCAGGGTCATCGTAGGCCAGAGTACGCACAG	7.58	6.18	1.65	4.8	0.807	5.75	6.7	6.07	3.18	4.59	2.54	4.33	1.57	0.689	2.41	5.14	0.854	5.49	1.2	4.32
CCAGACAGGTGAGCAGGTAACTCAGCCTCGATTA	-0.268	0.0871	-0.134	0.00402	-0.328	0.272	0.174	-0.00169	-0.644	-0.464	1.15	0.619	-0.93	-1.41	0.319	-0.31	0.22	-0.516	0.0182	0.568
CTCGAAAGGTCGGTTGAGGTGAGTGTACGGATAA	2.54	2.08	-0.0781	1.51	-0.0633	2.67	0.33	1.27	0.405	0.48	0.169	1.3	0.72	-0.675	1.07	3.54	0.527	3.02	0.735	3.07
